# The full list was thinned out, with hits kept by preference.
# ROC1-CUL1 inh: blocks human RBX1-Cullin-1 di-ubiquitin formation; P62877+Q13616; in vitro K48 di-Ub FRET, acceptor:donor ratio, 45 min; inhibition, % at 10 µM; 140,000 compounds, 0.6% hits; in the data active = inhibition above about 25%
# Target sequence (P62877 whole entry, looked up): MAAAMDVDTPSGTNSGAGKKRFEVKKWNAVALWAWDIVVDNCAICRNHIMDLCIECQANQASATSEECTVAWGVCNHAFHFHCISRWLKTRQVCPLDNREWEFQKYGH
# Target sequence (Q13616 whole entry, looked up): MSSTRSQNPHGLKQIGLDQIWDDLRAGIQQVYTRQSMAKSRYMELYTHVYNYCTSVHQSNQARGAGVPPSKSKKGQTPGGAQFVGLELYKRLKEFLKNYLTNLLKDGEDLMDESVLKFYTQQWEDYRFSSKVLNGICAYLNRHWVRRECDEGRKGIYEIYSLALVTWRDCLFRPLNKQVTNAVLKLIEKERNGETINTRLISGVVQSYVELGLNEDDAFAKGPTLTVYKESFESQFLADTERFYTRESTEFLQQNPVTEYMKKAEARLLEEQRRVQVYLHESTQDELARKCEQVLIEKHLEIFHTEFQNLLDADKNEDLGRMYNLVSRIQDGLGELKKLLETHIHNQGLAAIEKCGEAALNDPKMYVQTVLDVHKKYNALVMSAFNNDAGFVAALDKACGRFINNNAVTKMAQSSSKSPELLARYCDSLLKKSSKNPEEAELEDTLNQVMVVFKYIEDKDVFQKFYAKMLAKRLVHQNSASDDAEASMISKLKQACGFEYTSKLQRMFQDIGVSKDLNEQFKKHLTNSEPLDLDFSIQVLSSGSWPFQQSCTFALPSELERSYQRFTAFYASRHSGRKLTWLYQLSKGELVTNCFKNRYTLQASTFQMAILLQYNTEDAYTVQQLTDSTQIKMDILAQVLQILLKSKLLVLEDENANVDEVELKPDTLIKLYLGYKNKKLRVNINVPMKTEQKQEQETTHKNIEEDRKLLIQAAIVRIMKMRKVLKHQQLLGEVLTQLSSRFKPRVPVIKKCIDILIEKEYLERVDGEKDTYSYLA
# Starred values were filed as active, the others as inactive.
SMILES,ROC1-CUL1 inh
Cc1ncoc1C(=O)NCc1cccnc1N1CCCC(O)C1 (stereo not given),8
O=C(CSC1=NCCN1)C1COc2ccccc2O1 (stereo not given),4
Cn1c(NCCN)nc2c1c(=O)n(Cc1ccccc1)c(=O)n2C,-2
COc1ccc(NC(=O)CSc2nc(C)cc(C)c2C(=O)Nc2ccccc2OC)cc1,8
Cc1ccc(NC(=O)N2CCC(CN3CCC(C)CC3)CC2)cc1F,-5
Cc1cccc(N2C(=O)/C(=C/c3cccn3-c3ccc(Cl)cc3)C(=O)NC2=S)c1C,-2
COc1cc(/C=C2/SC(=O)N(Cc3ccc(F)cc3)C2=O)cc(I)c1OCC(=O)O,98*
CN(C)c1ccc(/C=C/C2=NC(=O)NC(=O)C2)cc1,-16
Cc1sc2c(c1C)c(=O)n(-c1cccc(C(F)(F)F)c1)c(=O)n2Cc1ccc(F)cc1,-5
CCCCCCCCN1C(=O)/C(=C\c2ccc(N(C)C)cc2)C(=O)N(CCCC)C1=O,4
Oc1ccc(NCc2cc(Cl)ccc2OCc2ccccc2F)cc1,30*
CCc1nn(CC(=O)NCc2ccco2)c(=O)c2cc3cc(F)ccc3n12,1
COCCn1cc(C(=O)NCC2(c3ccccc3)CCCC2)c(=O)c(C(=O)N2CCCC(C)C2)c1 (stereo not given),3
NCc1ccccc1Sc1ccc(Cl)cc1,31*
Cc1cc(-n2cccc2)sc1C,9
O=C(/C=C/c1coc2ccccc2c1=O)N1CCc2[nH]nc(C3CCC3)c2C1,0
Oc1ccc2c(c1)c(-c1ccccc1)nn2-c1ccccc1,-2
Cn1nc(C(=O)N2CCN(c3ccc(Cl)cc3)CC2)c2c1-c1ccccc1SC2,1
CC1=C(C#N)C(=O)N(CCc2ccccc2)C(=O)/C1=C/c1ccc(-c2ccc(S(N)(=O)=O)cc2)o1,26*
CCCCCN(CCCCC)C(=O)C1C2CCC(O2)C1C(=O)O (stereo not given),-6
O=C1NN(c2ccccc2)C(=O)/C1=C/c1cc(Br)ccc1OCc1c(Cl)cccc1Cl,-1
CC(C)(C)NC(=O)c1ccccc1NS(=O)(=O)c1cccs1,6
COc1ccc(OC)c(NC(=O)c2c(NCc3sccc3C)sc3c2CCCCC3)c1,3
CSC1=N/C(=C\c2ccc(OC3CCCC3)cc2)C(=O)S1,5
c1ccc(-c2nnc(-c3ccccc3)nn2)cc1,0
SMILES,ROC1-CUL1 inh
CC1=C(SCc2ccccc2)C(=O)c2ccccc2C1=O,37*
CC(C)C(=O)NC(=S)N1CCc2ccccc21,2
CCOC(=O)C1=C(C)N=c2s/c(=C\c3ccc(O)cc3)c(=O)n2C1c1ccc(F)cc1 (stereo not given),7
Cc1ccc2ncc(C(=O)c3ccc(C)c(C)c3)c(S(=O)(=O)c3ccc(F)cc3)c2c1,6
COc1ccc(Cl)cc1/C=C1\C(=O)NC(=S)N(c2ccc(C)cc2C)C1=O,1
Cc1ccc(Cl)cc1NC(=O)C1CC(=O)N(c2cccc(Cl)c2C)C1 (stereo not given),-7
COCc1c(C(=O)O)nnn1-c1ccc(Cl)cc1,3
Cc1cc(Br)ccc1NC(=O)CN1CCC(C)CC1,98*
C(=C1Sc2ccccc2S1)c1ccco1,57*
CCc1nnc(NC(=O)COC)s1,2
c1cc2c(s1)COCc1sccc1-2,45*
O=C(NC(CSCc1ccccc1)C(=O)N/N=C/c1ccc([N+](=O)[O-])cc1)c1ccc([N+](=O)[O-])cc1 (stereo not given),6
Nc1ccccc1C(=O)Nc1cccc(Cl)c1,10
CS(=O)(=O)c1nnc(C(F)(F)F)s1,6
COc1cccc(/C=C2\N=C(SC)SC2=O)c1OCc1ccccc1,-3
COC(=O)CNC(=O)Nc1cc(C(=O)NCc2ccc(C)cc2)ccc1N1CCCC1,-4
CCOc1ccc(N=c2scc(-c3ccc(OC)cc3)n2CCO)cc1,-5
COC(=O)C1C(=N)OC2=C(C(=O)CCC2)C1c1cccc(Br)c1 (stereo not given),106*
COc1ccc(/C=C2\SC(=S)N(C3CCCCC3)C2=O)cc1O,-5
CCOC(=O)c1cc(C)c(C(=O)OCC)nc1C,-6
COc1ccccc1/C=C1/C(=O)NN(c2ccc(Br)cc2)C1=O,3
COc1cc(CNc2ccc(N3CCCC3)cc2)cc(Cl)c1OC,-8
Cc1ccc(N2NC(=O)/C(=C/c3ccc(-c4ccc(S(=O)(=O)Nc5nccs5)cc4)o3)C2=O)cc1,72*
S=c1[nH]nc(-c2ccco2)n1-c1ccccc1,9
Cn1cccc1/C=C/c1cc(Br)c(/C=C/c2cccn2C)cc1Br,95*
SMILES,ROC1-CUL1 inh
CCOc1cc(CNc2ccc(O)cc2)cc(Cl)c1OCc1ccc(Cl)cc1,86*
O=C(Nc1ccccn1)c1ccc(-c2ccc(C(=O)Nc3ccccn3)cc2)cc1,8
O=S(=O)(CNC(=S)c1ccccc1)c1ccccc1,35*
CCOc1cc(C)ccc1S(=O)(=O)N1CCN(C)CC1,6
CCOC(=O)c1c(NC(C)=O)c2c3c(sc2n1Cc1cc(C)ccc1C)CCCC3,-3
O=C1NC(=S)S/C1=C/c1ccc(F)cc1,16
CCCOc1ccc(-c2csc3ncn(CCCc4ccccc4)c(=O)c23)cc1,3
COc1cccc(CNC(=O)N2CCC(Cn3cc(CO)nn3)CC2)c1,36*
Clc1cccc(-c2nnc(CN3CCN(c4ccccn4)CC3)o2)c1,-4
CCCN1CC=C2C(C#N)C(=N)C(C#N)(C#N)C(c3cccc(Br)c3)C2C1 (stereo not given),-1
COC(=O)c1cccc(-c2ccc(C=C3C(=O)OC(c4ccccc4)OC3=O)o2)c1 (stereo not given),2
COc1ccc(-c2cc(C(=O)OCC(=O)c3ccc(C)cc3)c3cccc(Cl)c3n2)cc1,-4
COc1cc(C2C3=C(CC(C)(C)CC3=O)N(c3ncn[nH]3)C(=N)C2C#N)ccc1OCc1ccccc1 (stereo not given),32*
CC(C)(C)c1ccc(S(=O)(=O)Nc2ccc(O)c(C(=O)O)c2)cc1,4
CCC1CCc2c(sc(NC(=O)c3c(C)noc3C)c2C(N)=O)C1 (stereo not given),74*
Cc1ccc2oc(=O)n(CCNC(=O)Nc3ccc(C)c(F)c3)c2c1,9
Cc1ccc(OCCCSc2ncccn2)cc1C,6
Cc1[nH][nH]c(=O)c1C(c1cccc(OCc2ccccc2Cl)c1)c1c(C)[nH][nH]c1=O,-9
Cc1ccccc1Cn1nnc2c1C(=O)c1ccccc1C2=O,12
COc1ccccc1C(=O)N[C@@H]1c2ccccc2C2(CCN(C(=O)C3(C)CCCCC3)CC2)[C@H]1OC,-6
Cc1ccc(NC(=O)CN2C(=O)S/C(=C\c3ccc(N4CCOCC4)cc3C)C2=O)c(C)c1,-7
CC(C)c1ccc(NC(=O)Cn2nnc(C(=O)NCc3ccc(Cl)cc3)c2N)cc1,2
Cc1ccc(N2C(=O)/C(=C/c3cccn3-c3cccc(C(=O)O)c3)C(=O)NC2=S)c(C)c1,97*
O=C(NC1CC1)C1CCCN(C2CCN(Cc3ccsc3)CC2)C1 (stereo not given),10
Clc1ccc2nc3c(nc2c1)Oc1ccccc1O3,2
SMILES,ROC1-CUL1 inh
CCN=C1CC=CC=C(C(=O)/C=C/c2cccc(Cl)c2)C1=O,7
CCCOC(=O)c1cccc(-c2ccc(/C=C3\C(=O)N(c4ccc(S(N)(=O)=O)cc4)N=C3C(F)(F)F)o2)c1,5
Cc1ccc(NC(=O)/C=C/c2ccc(C)o2)c(Br)c1,63*
COc1ccc(CNC(=O)Cn2cccc2C(=O)c2ccccc2C)cc1,5
CC(=O)NCCC1CCCCN1C(=O)c1cn(Cc2ccccc2F)nn1 (stereo not given),5
CN(C)c1cc[n+](Cc2ccccn2)cc1,0
CN(Cc1ccccc1)S(=O)(=O)c1ccc(NC(=S)NC(=O)COc2ccccc2)cc1,7
COc1ccc(OCC(=O)N2CCN(C(=O)c3cccc(OC)c3OC)CC2)cc1,1
CCc1cccc(C)c1NS(=O)(=O)c1cc2[nH]c(=O)c(=O)[nH]c2cc1C,44*

# Assay outcomes from PubChem.
